Experiment [1] in a line: Cytotoxicity counterscreen for inhibitors of SARS-CoV-2 cell entry (AID 1645845). Also: nearly all actives have a fitted effect of over 50% in size. Also: potency is read from the fitted curve at half-maximal effect. As to activity change, negative = cytotoxicity: % is scaled to controls: 0 for no effect and ±100 for the full control effect. To be noted: outcome: dose series up to 57.1 µM unless noted. Put shortly:
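ATP-content luminescence (ATPLite 1step, 15 min RT) read after 48 h compound exposure of Expi293F cells stably expressing human ACE2; normalized to cells-only wells and media-only wells.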
(The purpose of a counterscreen is to sort out artefacts and off-target activity.)

The nature of experiment [2]: Primary qHTS to identify inhibitors of SARS-CoV-2 cell entry (AID 1645846). Also: nearly all actives have a fitted effect of over 45% in size. The following applies: SARS-CoV-2 pseudovirus cell entry assay, luminescence; activity change, negative = inhibition: at 57.1 µM (top of the series) unless noted. Put shortly:
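Using luciferase-reporting pseudoviruses carrying Wuhan-Hu-1 spike, the screen tracks entry into stably ACE2-expressing cells over 48 hr. Activity is expressed relative to spike particles versus particles lacking any fusion protein.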
On the technique in general: Quantitative high-throughput screening tests each substance at several concentrations.

Results filed as inconclusive are left out. The source made the active and inactive calls. Calls follow the shape of the full dose curve.

In the case of `COc1cc2c3c(n(CCCNCCO)c(=O)c2cc1OC)-c1cc2c(cc1C3=O)OCO2`, in experiment [1], the Potency is 7.94 µM (active). For the same compound, the activity change, negative = inhibition in experiment [2] is -96.5%.
Regarding `COC(=O)C1=C(C)NC(c2ncc(F)cc2F)=N[C@@H]1c1ccc(F)cc1Cl`, the Potency result in experiment [1] was “inactive”. The activity change, negative = inhibition in experiment [2] is -19.4%.
Turning to `N=C1S/C(=C\c2ccc(-c3ccc4c(c3)C(=O)NC4=O)o2)C(=O)N1c1ccc(Br)cc1`, the Potency entry in experiment [1] was “inactive”. Moreover, the activity change, negative = inhibition in experiment [2] was -8.86% [at 27.1 µM].
The like results for `NCC(=O)Nc1cncc(-c2nn3c(=O)cc(N4CCNCC4)nc3s2)c1` were, in that order, “inactive” and -55.5%.
On to `Cc1cc(-c2cnn3c(NCC4CC(C)(O)C4)cc(Oc4cccnc4)nc23)ccc1C(=O)NC1CC1` (stereo not given), for which, in experiment [1], the activity change, negative = cytotoxicity was 4.49% [at 5.25 µM] (inactive). For the same compound, in experiment [2], the activity change, negative = inhibition is -11.3% [at 5.25 µM].
Consider `Cc1c(Cl)cccc1S(=O)(=O)Nc1nc(CCN2CCOCC2=O)cs1`, for which, in experiment [1], the Potency result was “inactive”. Also, the activity change, negative = inhibition in experiment [2] is -11.4%.
Turning to `O=C1S/C(=C\c2ccc(OCc3cccc(B(O)O)c3)cc2)C(=O)N1Cc1ccc(F)cc1`, in experiment [1], the Potency entry was “inactive”. Further, the activity change, negative = inhibition in experiment [2] was -28.4%.
As for `C[C@H](Nc1ncnc2nc[nH]c12)c1cc2ccc(F)cc2nc1-c1ccccn1`, the Potency result in experiment [1] was “inactive”. The activity change, negative = inhibition in experiment [2] is -9.43%.
On to `CN(CCOc1ccc(-c2ccc3c(c2)OCO3)cc1C(C)(C)C)CC(=O)O`, for which the Potency result in experiment [1] is “inactive”. The activity change, negative = inhibition in experiment [2] was -18.5%.
As for `CC1=NN(c2ccc(C(=O)O)cc2)C(=O)/C1=C/c1ccc(-c2cc(C)c(C)cc2[N+](=O)[O-])o1`, the Potency result in experiment [1] and in experiment [2] was “inactive” throughout.
Take `O=C(COCC(=O)N1CCN(C(c2ccccc2)c2ccccc2)CC1)Nc1ccc(Cl)cc1C(=O)O`: the Potency result in experiment [1] was “inactive”. Also, the activity change, negative = inhibition in experiment [2] was -0.414%.
With `CCn1c(=O)c(-c2ccc(Cl)cc2Cl)cc2cnc(Nc3ccc(N4CCNCC4)c(F)c3)nc21`, the Potency result in experiment [1] and in experiment [2] was “inactive” in each case.
`Clc1cccc(-c2ccc(-c3nnc(CCCc4ccc5cccnc5n4)o3)cc2)c1`: the Potency result in experiment [1] and in experiment [2] was “inactive” each time.
`C=C1CCC[C@]2(C)C=C3OC(=O)C(C)=C3C[C@@H]12`: the Potency result in experiment [1] was “inactive”. Moreover, in experiment [2], the activity change, negative = inhibition was -28.3%.
On to `Nc1nc(OC(c2ccc(-c3cccc(F)c3)cc2)C(F)(F)F)cc(-c2ccc(C[C@@H](N)C(=O)O)cc2)n1` (stereo not given in full), for which the Potency result in experiment [1] and in experiment [2] was “inactive” in each case.
As for `C[C@@H]1O[C@@H](O[C@@H]2\C=C/C=C\C=C/C=C\C[C@H](C)OC(=O)/C=C\[C@H]3O[C@@H]3C[C@H](O)C[C@]3(O)C[C@@H](O)[C@@H](C(=O)O)[C@H](C2)O3)[C@H](O)[C@H](N)[C@@H]1O`, the Potency result in experiment [1] is “inactive”. Further, the activity change, negative = inhibition in experiment [2] is -17.3%.
The like results for `COc1ccc(Cl)cc1-c1cc(=O)[nH]c(=S)n1CC(N)=O` were, in that order, “inactive” and 4.69%.
On to `CC(C)(O)[C@H]1CC[C@@](C)([C@H]2[C@@H](O)C[C@@]3(C)[C@@H]4C[C@H](O[C@@H]5O[C@H](CO)[C@@H](O)[C@H](O)[C@H]5O)[C@H]5C(C)(C)[C@@H](O[C@@H]6OC[C@@H](O)[C@H](O)[C@H]6O)CC[C@@]56C[C@@]46CC[C@]23C)O1`, for which the Potency result in experiment [1] and in experiment [2] was “inactive” each time.
For `CC(C)(C)C(=O)CN1C(=O)[C@H](NC(=O)Nc2cccc(C(=O)O)c2)CN(C2CCCCC2)c2ccccc21`, in experiment [1], the Potency result is “inactive”. Moreover, the activity change, negative = inhibition in experiment [2] was -4.52%.
The like results for `O=C(N[C@H]1CCC[C@H](CO)C1)C1CCN(c2nc3cc(Cl)c(-c4ccc(Cl)cc4)cc3o2)CC1` were, in that order, “inactive” and -9.89%.
The like results for `C[C@@H]1C(=O)OC2[C@H](O)[C@]34[C@H]5C[C@@H](C(C)(C)C)[C@]36[C@@H](OC(=O)[C@@H]6O)O[C@@]4(C(=O)O5)[C@]21O` (stereo not given in full) were, in that order, “inactive” and -20.5%.
For `CCCCC[C@H](O)/C=C/[C@H]1[C@H](O)CC(=O)[C@@H]1CCCCCCC(=O)O` the same measures were “inactive” and -2.28%.
`COC(=O)C1=C(C)NC(c2ncc(F)cc2F)=N[C@H]1c1ccc(F)cc1Cl`: the Potency entry in experiment [1] and in experiment [2] was “inactive” each time.
For `O=C(/C=C/c1ccc(/C=C/C(=O)Nc2ccc(C3=NCCN3)cc2)cc1)Nc1ccc(C2=NCCN2)cc1`, in experiment [1], the activity change, negative = cytotoxicity is -2.26% [at 5.25 µM] (inactive). The activity change, negative = inhibition in experiment [2] was -24.3% [at 5.25 µM].
Consider `CC1(C)CCC2(CC1)N[C@@H](C(=O)N[C@@H]1CC[C@@H](C(N)=O)OC1)[C@H](c1ccnc(Cl)c1F)[C@]21C(=O)Nc2cc(Cl)ccc21`, for which, in experiment [1], the Potency entry was “inactive”. Moreover, in experiment [2], the activity change, negative = inhibition is -20.9% [at 37.9 µM].
As for `CC(C)(O)c1coc(S(=O)(=O)NC(=O)Nc2c3c(cc4c2CCC4)CCC3)c1`, the Potency result in experiment [1] and in experiment [2] was “inactive” throughout.
As to `CN1CCN(C(=O)[C@H]2[C@@H](C(=O)O)[C@H]3CC[C@@H]2O3)CC1`, the activity change, negative = cytotoxicity in experiment [1] is 2.39% [at 11.3 µM] (inactive). In experiment [2], the activity change, negative = inhibition is -6.02% [at 11.3 µM].
On to `Cn1cc(-c2ccc(F)c(C(F)(F)F)c2)nc1C1CCN(c2ncnc3[nH]ncc23)CC1`, for which the Potency result in experiment [1] and in experiment [2] was “inactive” each time.
For the compound `O=c1ccn([C@@H]2O[C@H](CO)[C@@H](O)[C@H]2O)c(=O)[nH]1`, the Potency result in experiment [1] is “inactive”. In experiment [2], the activity change, negative = inhibition was -16.1%.
The like results for `Cc1ccc(NC(=O)c2ccc(CN3CC[C@H](N(C)C)C3)c(C(F)(F)F)c2)cc1Nc1nccc(-c2cncnc2)n1` were, in that order, “inactive” and -12% [at 27.1 µM].

Values taken from PubChem BioAssay (NCATS).
